{"source": "PubChem BioAssay AID540276", "about": "(National Center for Advancing Translational Sciences (NCATS), 2011)", "note": "The whole screen tested about 300,000 compounds, of which about 5,400 (1.8%) were called active. Another 28% or so got no clear call; they are omitted. Many of the other results were omitted from the sample, so actives are more common in it than they were. A number with no mark means an inactive call. The call rests on the fitted dose curve; tested in HEK293 cells. On the % scale 0 is the no-effect control and ±100 the full control effect; potency means the concentration at half of the fitted maximal effect."}
{"test": "qHTS for inhibitors of binding or entry into cells for Marburg Virus", "conditions": "Marburg virus pseudotyped entry inhibition, cell reporter; series mostly up to 37.8 µM; activity change, negative = inhibition: at the top concentration"}
{"smiles": "O=C(CCC1CCCN(C(=O)c2ccc(F)c(F)c2)C1)N1CCN(c2ccccn2)CC1", "note": "(centres undefined)", "activity change, negative = inhibition": "-24.9%"}
{"smiles": "CNN/C(N=Cc1ccc([N+](=O)[O-])s1)=N\\S(=O)(=O)c1cc(C)c(Cl)cc1SCc1ccccc1", "activity change, negative = inhibition": "-8.61%"}
{"smiles": "Cc1ccc(S(=O)(=O)C(C#N)c2nc3ccccc3nc2N2CCCC2)cc1C", "note": "(centres undefined)", "activity change, negative = inhibition": "-9.41%"}
{"smiles": "O=C(O)C1C2C=CC(O2)C1C(=O)Nc1ccccn1", "note": "(centres undefined)", "activity change, negative = inhibition": "7.56% [at 46.1 µM]"}
{"smiles": "COc1ccccc1NC(=O)COC(=O)CNC(=O)C1CCCCC1", "activity change, negative = inhibition": "-18.1% [at 46.1 µM]"}
{"smiles": "C/C(=N\\NC(=O)C1(C)CC1(Br)Br)c1ccc(C)cc1C", "note": "(centres undefined)", "activity change, negative = inhibition": "-12.7%"}
{"smiles": "Cc1ccc(C)c(NC(=O)CN(C)C(=O)COc2ccc3ccccc3c2)c1", "activity change, negative = inhibition": "4.53%"}
{"smiles": "COc1ccccc1N1CCC(N2CCN(CC(C)(C)C)C(CCO)C2)CC1", "note": "(centres undefined)", "activity change, negative = inhibition": "-13.7% [at 46.1 µM]"}
{"smiles": "COc1ccc(/C=N/Nc2nc(-c3ccc(C)cc3)c(C#N)c(=O)[nH]2)cc1", "activity change, negative = inhibition": "-0.691%"}
{"smiles": "O=[N+]([O-])c1ccccc1OCCCCN1CCCCC1", "activity change, negative = inhibition": "9.45%"}
{"smiles": "O=C(Nc1c(Br)cc2c(c1Br)Cc1cc([N+](=O)[O-])ccc1-2)C(Cl)Cl", "activity change, negative = inhibition": "12.8%"}
{"smiles": "COc1ccc(N(CC(=O)NCc2ccc(F)cc2)C(=O)CCC(=O)Nc2nccs2)cc1", "activity change, negative = inhibition": "-4.66% [at 46.1 µM]"}
{"smiles": "CCOc1cc(N2CCOCC2)c(OCC)cc1NC(=O)COc1cccc(Cl)c1", "activity change, negative = inhibition": "-3.98%"}
{"smiles": "O=C(OCC(=O)N1CCN(C(=O)c2ccco2)CC1)c1ccc(Cl)c(Cl)c1", "activity change, negative = inhibition": "26.2%"}
{"smiles": "Cc1ccc(-c2cn3cc(C)ccc3n2)cc1", "Potency": "0.316 µM (active)"}
{"smiles": "Cc1cc(N2CCN(S(=O)(=O)c3ccc(C)c(C)c3)CC2)c2ccccc2n1", "Potency": "16.4 µM (active)"}
{"smiles": "O=C(COC(=O)c1c2c(nc3ccccc13)/C(=C\\c1cccs1)CCC2)Nc1ccccc1Cl", "activity change, negative = inhibition": "-41.2%"}
{"smiles": "CC(C)c1ccc(-c2noc(C3CCCN(S(C)(=O)=O)C3)n2)cc1", "note": "(centres undefined)", "activity change, negative = inhibition": "-30.6%"}
{"smiles": "CCc1c(Nc2ccccc2Cl)nc(N)[nH]c1=O", "activity change, negative = inhibition": "-3.03% [at 46.1 µM]"}
{"smiles": "O=C(CSc1nc2ccccc2c(=O)n1CCCO)N1CCc2ccccc21", "activity change, negative = inhibition": "-0.197%"}
{"smiles": "CC1(C)CC(=O)c2ccc(O)cc2O1", "activity change, negative = inhibition": "-6.25% [at 46.1 µM]"}
{"smiles": "NC(=O)c1ccc(N2CCCC2)nc1", "activity change, negative = inhibition": "-7.25% [at 46.1 µM]"}
{"smiles": "CC(=O)c1c(O)c(C)c(O)c(Cc2c(O)c3c(c(C(=O)/C=C\\c4ccccc4)c2O)OC(C)(C)C=C3)c1O", "Potency": "3.16 µM (active)"}
{"smiles": "CCS(=O)(=O)Nc1ccc(C2=NN(C(C)=O)C(c3cccs3)C2)cc1", "note": "(centres undefined)", "activity change, negative = inhibition": "-4.67% [at 46.1 µM]"}
{"smiles": "O=C(N/N=C/C=C/c1ccco1)c1cccs1", "activity change, negative = inhibition": "12.6% [at 46.1 µM]"}
{"smiles": "CC(C)(C)C(=O)Cn1c(NCCO)nc2ccccc21", "activity change, negative = inhibition": "8.41%"}
{"smiles": "CCN(CC)CCn1c2ccc(Cl)cc2c2nc(C)sc21", "activity change, negative = inhibition": "-57.9%"}
{"smiles": "COCC(C)NCc1cc(Br)ccc1OC", "note": "(centres undefined)", "activity change, negative = inhibition": "-2.58% [at 46.1 µM]"}
{"smiles": "CC(=O)c1ccc(S(=O)(=O)Nc2ccc(-c3ccc4nncn4n3)cc2)cc1", "activity change, negative = inhibition": "-15.7%"}
{"smiles": "Fc1ccc(N2CCN(Cc3ccc4c(c3)OCO4)CC2)cc1", "activity change, negative = inhibition": "22.5%"}
{"smiles": "CCOc1ccc(NC(=O)CN(C)C(=O)Cc2sc(C)nc2-c2ccc(F)cc2)cc1OCC", "activity change, negative = inhibition": "1.92%"}
{"smiles": "Fc1ccc2[nH]c3c(N4CCSCC4)ncnc3c2c1", "Potency": "10 µM (active)"}
{"smiles": "O=C(NNS(=O)(=O)c1ccc([N+](=O)[O-])cc1)C1CCCCC1", "Potency": "inactive"}
{"smiles": "COc1ccc(Cc2nc3ccc(C(=O)NCC4CCOCC4)cc3o2)cc1OC", "activity change, negative = inhibition": "1.26%"}
{"smiles": "COc1ccc(CCNC(=O)C(Sc2ccccn2)c2ccccc2)cc1OC", "note": "(centres undefined)", "activity change, negative = inhibition": "-0.361%"}
{"smiles": "NS(=O)(=O)c1cccc(NC(=O)COC(=O)c2cc([N+](=O)[O-])ccc2N2CCCC2)c1", "activity change, negative = inhibition": "-19.3%"}
{"smiles": "COCCNc1nc(N)c([N+](=O)[O-])c(N2CCCCCC2)n1", "activity change, negative = inhibition": "4.6% [at 46.1 µM]"}
{"smiles": "CCOc1cc(N2CCOCC2)c(OCC)cc1NC(=O)COc1cccc2cccnc12", "Potency": "4.47 µM (active)"}
{"smiles": "CN1CCN(c2cc(N3CCNCC3)ccc2[N+](=O)[O-])CC1", "Potency": "5.01 µM (active)"}
{"smiles": "Cc1nnc(SCC(=O)N2c3ccccc3C(C)(c3ccc(Cl)cc3)CC2(C)C)s1", "note": "(centres undefined)", "Potency": "10 µM (active)"}
{"smiles": "Cc1ccccc1N(C(=O)CNC(=O)c1cccs1)C(C(=O)NC1CCCC1)c1ccncc1", "note": "(centres undefined)", "activity change, negative = inhibition": "-23.4% [at 46.1 µM]"}
{"smiles": "CCCc1nnc(NC(=O)CCC(=O)N2CCN(S(=O)(=O)c3ccc(OC)cc3)CC2)s1", "activity change, negative = inhibition": "1% [at 46.1 µM]"}
{"smiles": "CCN(CC)S(=O)(=O)c1ccc(CNC(=O)CN2C(=O)NC3(CCc4ccccc43)C2=O)cc1", "note": "(centres undefined)", "activity change, negative = inhibition": "5.63%"}
{"smiles": "O=C(c1cccnc1)N(Cc1ccccc1)C(=O)c1cccnc1", "activity change, negative = inhibition": "-21.8% [at 46.1 µM]"}
{"smiles": "COc1ccc(-c2nc3cc([N+](=O)[O-])ccc3o2)cc1OC", "activity change, negative = inhibition": "-1.31% [at 46.1 µM]"}
{"smiles": "COc1ccc(C2=NC3(CCCCC3)N(CC(=O)Nc3ccc(C(C)C)cc3)C2=O)cc1", "Potency": "11.2 µM (active)"}
{"smiles": "O=C(NCc1ccncc1)C(=O)NCC1OCCN1S(=O)(=O)c1ccc(Br)cc1", "note": "(centres undefined)", "activity change, negative = inhibition": "0.653%"}
{"smiles": "O=C(C1C=CC(C(=O)N2CCOCC2)S1)N1CCOCC1", "note": "(centres undefined)", "activity change, negative = inhibition": "19.3% [at 46.1 µM]"}
{"smiles": "CCOc1cc(N2CCOCC2)c(OCC)cc1NC(=O)COC(=O)[C@H](Cc1c[nH]c2ccccc12)NC(C)=O", "activity change, negative = inhibition": "9.35%"}
{"smiles": "CC(=O)Nc1cccc(NC(=O)c2c(-c3ccccc3)noc2C)c1", "activity change, negative = inhibition": "-18%"}
{"smiles": "CCOC(=O)C1=C(C)NC(=O)NC1c1ccccc1", "note": "(centres undefined)", "activity change, negative = inhibition": "-12.9%"}
{"smiles": "O=C(Nc1nc(-c2ccc3c(c2)OCO3)cs1)c1ccncc1", "Potency": "7.94 µM (active)"}
{"smiles": "O=C(OCC(=O)N1CCN(C(=O)c2ccco2)CC1)c1c(Cl)cccc1Cl", "activity change, negative = inhibition": "22.8%"}
{"smiles": "COc1cc(-n2c(=S)[nH]c3ccc(C)cc3c2=O)c(Cl)cc1Cl", "Potency": "5.62 µM (active)"}
